# Test results published in PubChem BioAssay (NCATS).
# Records with an inconclusive call do not appear. A call without a number means that no potency is given here. Where a structure was tested more than once in an assay, its records may differ in their call. Activity calls are given as the source filed them. Calls follow the shape of the dose curve; as a rule, active = well fitted curve in the direction sought with a large enough effect; inconclusive = small, poorly fitted or top-dose-only effect, or another doubt; inactive = no such curve, though single readings can be large; an effect the other way counts as inactive or inconclusive.
# Molecular target: Flap endonuclease 1 (Homo sapiens) (UniProt P39748)
# Experiment: qHTS Validation Assay for the Inhibitors of Human Flap endonuclease 1 (FEN1) (AID 488816)
# Details: FEN1 nuclease activity, fluorogenic DNA substrate; series mostly up to 57.1 µM
# How it was run: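 Enzyme reagent 10 nM; cpds pinned; 15 min RT preinc.; substrate 50 nM final; reads t=0 and 15 min; no-enzyme buffer wells as neg. control; normalized data, 4-parameter Hill fit.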
# Potency is read from the fitted curve at half-maximal effect.
# Flap endonuclease 1 (Homo sapiens), sequence (P39748 whole entry, looked up): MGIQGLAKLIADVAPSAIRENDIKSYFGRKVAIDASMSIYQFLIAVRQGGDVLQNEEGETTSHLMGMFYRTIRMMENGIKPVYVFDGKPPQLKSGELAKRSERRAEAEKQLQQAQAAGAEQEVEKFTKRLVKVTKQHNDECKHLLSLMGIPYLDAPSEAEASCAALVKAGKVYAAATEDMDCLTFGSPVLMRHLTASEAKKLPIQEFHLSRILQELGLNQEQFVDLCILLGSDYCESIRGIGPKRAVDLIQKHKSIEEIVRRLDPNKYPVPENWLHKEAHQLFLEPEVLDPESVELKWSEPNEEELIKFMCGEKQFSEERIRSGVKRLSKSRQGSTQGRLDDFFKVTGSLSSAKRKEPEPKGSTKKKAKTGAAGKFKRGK
row,SMILES,Potency
1,CC12CC3CC(C)(C1)CC(N)(C3)C2,inactive
2,CCC1C(=O)OCC1Cc1cncn1C (stereo not drawn),inactive
3,CN1C[C@H](CNC(=O)OCc2ccccc2)C[C@@H]2c3cccc4c3c(cn4C)C[C@H]21,inactive
4,CC(COc1ccccc1)N(CCCl)Cc1ccccc1 (stereo not drawn),inactive
5,O=c1[nH]c2ccccc2n1C1CCN(CCCC(c2ccc(F)cc2)c2ccc(F)cc2)CC1,inactive
6,O=c1c(O)c(-c2ccc(O)c(O)c2)oc2cc(O)cc(O)c12,2.38 µM (active)
7,COc1ccc(Cc2nccc3cc(OC)c(OC)cc23)cc1OC,inactive
8,CCOC(=O)c1ncn2c1CN(C)C(=O)c1cc(F)ccc1-2,inactive
9,O=c1[nH]cc(F)c(=O)[nH]1,inactive
10,Cc1cc2c(C(C)C)c(O)c(O)c(C=O)c2c(O)c1-c1c(C)cc2c(C(C)C)c(O)c(O)c(C=O)c2c1O,11.9 µM (active)
11,Fc1ccc(C(OCCN2CCN(CCCc3ccccc3)CC2)c2ccc(F)cc2)cc1,inactive
12,COc1cc2c(c(OC)c1OC)-c1ccc(OC)c(=O)cc1[C@@H](NC(C)=O)CC2,inactive
13,CC[N+](CC)(CC)CC,inactive
14,C=C(C)[C@H]1Cc2c(ccc3c2O[C@@H]2COc4cc(OC)c(OC)cc4[C@@H]2C3=O)O1,inactive
15,COC[C@H]1OC(=O)c2coc3c2[C@@]1(C)C1=C(C3=O)C2CCC(=O)[C@@]2(C)C[C@H]1OC(C)=O (stereo partly drawn),inactive

# Molecular target: M-phase phosphoprotein 8 (Homo sapiens) (UniProt Q99549)
# Experiment: qHTS Validation Assay for Inhibitors for MPP8 Chromodomain Interactions with Methylated Histone Tails (AID 488949); also: nearly all actives have a fitted effect of over 55% in size
# Details: AlphaScreen MPP8 binding to H3K9me3 peptide; series mostly up to 57.1 µM
# How it was run: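 AlphaScreen read-out: streptavidin donor and nickel chelate acceptor beads (final 10 ug/mL), 30 min in the dark at RT. Complex of 50 nM MPP8 and 50 nM b-H3(1-18)K9me3 peptide had been exposed to compounds for 30 min beforehand.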
# M-phase phosphoprotein 8 (Homo sapiens), sequence (Q99549 whole entry, looked up): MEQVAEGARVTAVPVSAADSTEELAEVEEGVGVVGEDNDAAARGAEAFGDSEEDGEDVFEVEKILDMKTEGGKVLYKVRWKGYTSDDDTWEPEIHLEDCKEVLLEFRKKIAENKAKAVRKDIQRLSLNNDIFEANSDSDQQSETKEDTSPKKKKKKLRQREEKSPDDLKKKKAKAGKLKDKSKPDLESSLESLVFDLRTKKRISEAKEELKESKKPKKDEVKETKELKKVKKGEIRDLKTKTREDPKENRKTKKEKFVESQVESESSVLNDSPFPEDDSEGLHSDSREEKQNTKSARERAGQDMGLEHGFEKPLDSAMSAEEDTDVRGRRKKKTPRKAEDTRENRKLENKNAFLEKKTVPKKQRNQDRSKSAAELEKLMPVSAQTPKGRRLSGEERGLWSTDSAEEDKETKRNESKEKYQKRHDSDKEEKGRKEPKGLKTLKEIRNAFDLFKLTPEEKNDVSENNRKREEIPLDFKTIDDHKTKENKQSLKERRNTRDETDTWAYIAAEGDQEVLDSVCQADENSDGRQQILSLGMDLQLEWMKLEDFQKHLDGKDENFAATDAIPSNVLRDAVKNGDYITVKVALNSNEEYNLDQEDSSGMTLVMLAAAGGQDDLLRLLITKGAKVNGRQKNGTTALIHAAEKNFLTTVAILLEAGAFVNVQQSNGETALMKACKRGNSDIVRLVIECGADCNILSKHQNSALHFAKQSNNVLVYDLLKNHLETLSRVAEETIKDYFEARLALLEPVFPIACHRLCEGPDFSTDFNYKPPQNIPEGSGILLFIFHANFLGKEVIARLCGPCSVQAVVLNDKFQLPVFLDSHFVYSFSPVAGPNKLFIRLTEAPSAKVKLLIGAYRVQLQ
row,SMILES,Potency
1,CCC1C(=O)OCC1Cc1cncn1C (stereo not drawn),inactive
2,CN1C[C@H](CNC(=O)OCc2ccccc2)C[C@@H]2c3cccc4c3c(cn4C)C[C@H]21,inactive
3,CCn1cc(C(=O)O)c(=O)c2ccc(C)nc21,inactive
4,CC(COc1ccccc1)N(CCCl)Cc1ccccc1 (stereo not drawn),inactive
5,Clc1cccc(N2CCNCC2)c1,inactive
6,O=c1[nH]c2ccccc2n1C1CCN(CCCC(c2ccc(F)cc2)c2ccc(F)cc2)CC1,22.4 µM (active)
7,O=c1c(O)c(-c2ccc(O)c(O)c2)oc2cc(O)cc(O)c12,39.8 µM (active) and inactive
8,COc1ccc(Cc2nccc3cc(OC)c(OC)cc23)cc1OC,inactive
9,CC(C)C(=O)Nc1ccc([N+](=O)[O-])c(C(F)(F)F)c1,inactive
10,Cc1ccc(S(=O)(=O)N[C@@H](CCCCN)C(=O)CCl)cc1,inactive
11,Cc1cc2c(C(C)C)c(O)c(O)c(C=O)c2c(O)c1-c1c(C)cc2c(C(C)C)c(O)c(O)c(C=O)c2c1O,15 µM (active)
12,O=c1[nH]c2ccccc2n1CCCN1CCC(n2c(=O)[nH]c3cc(Cl)ccc32)CC1,inactive
13,Fc1ccc(C(OCCN2CCN(CCCc3ccccc3)CC2)c2ccc(F)cc2)cc1,15.8 µM (active)
14,CC[N+](CC)(CC)CC,inactive
15,CC[C@@H](CO)NC(=O)[C@@H]1C=C2c3cccc4c3c(cn4C)C[C@H]2N(C)C1,inactive
16,C=C(C)[C@H]1Cc2c(ccc3c2O[C@@H]2COc4cc(OC)c(OC)cc4[C@@H]2C3=O)O1,inactive
17,CN(C)CCC=C1c2ccccc2CCc2ccccc21,inactive
18,COC[C@H]1OC(=O)c2coc3c2[C@@]1(C)C1=C(C3=O)C2CCC(=O)[C@@]2(C)C[C@H]1OC(C)=O (stereo partly drawn),inactive
